This is one part of a sample in which hits are shown more often than they occur.
ST2 IL33 inh: IL1RL1 inhibition; Q01638; AlphaLISA ST2-Fc/biotin-IL-33 interaction, 1 h; inhibition, % for hits at 17 µM; 2.3% of 78,000 active; AID 1259354; in the data active = inhibition above about 30%
Target sequence (Q01638 whole entry, looked up): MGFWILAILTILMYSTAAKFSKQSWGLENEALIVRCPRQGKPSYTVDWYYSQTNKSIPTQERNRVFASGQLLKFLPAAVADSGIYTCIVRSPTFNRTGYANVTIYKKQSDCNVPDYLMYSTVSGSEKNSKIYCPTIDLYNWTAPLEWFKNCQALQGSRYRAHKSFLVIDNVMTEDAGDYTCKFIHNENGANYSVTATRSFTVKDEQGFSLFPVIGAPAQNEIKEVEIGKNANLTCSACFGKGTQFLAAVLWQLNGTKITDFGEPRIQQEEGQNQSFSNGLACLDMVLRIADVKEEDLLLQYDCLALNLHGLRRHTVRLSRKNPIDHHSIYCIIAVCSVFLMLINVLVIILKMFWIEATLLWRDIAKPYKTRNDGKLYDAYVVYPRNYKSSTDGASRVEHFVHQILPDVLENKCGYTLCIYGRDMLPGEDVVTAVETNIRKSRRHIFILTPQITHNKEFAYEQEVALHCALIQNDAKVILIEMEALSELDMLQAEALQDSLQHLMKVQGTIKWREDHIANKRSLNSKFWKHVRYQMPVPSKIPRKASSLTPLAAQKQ
* = called active by the depositor; i = inactive; ! = repeats disagree.

SMILES | ST2 IL33 inh
Cc1ccc(S(=O)(=O)N(CCCC(=O)O)Cc2ccc(Cl)cc2)cc1 | i
COc1cc(/C=C2\C=C(c3ccc(Cl)cc3)OC2=O)c([N+](=O)[O-])cc1OC | i
CC(C)(C)C(=O)NCC1CCCN(Cc2ccc3c(c2)OCCO3)C1 (stereo not drawn) | i
N#Cc1ccc(CSc2nc3ccccc3s2)cc1 | i
O=C(Nc1ccccn1)c1ccc2c(c1)C(=O)N(c1cccc([N+](=O)[O-])c1)C2=O | 30%*
Cc1ccccc1NCN1C(=O)C2C3C=CC(C3)C2C1=O (stereo not drawn) | i
O=c1[nH]nc(CN2CCCCC2)n1Cc1ccccc1 | i
COc1ccccc1-c1ccnc(N[C@H]2CO[C@H]3[C@@H]2OC[C@@H]3NC(=O)c2ccc(C(F)(F)F)cc2)n1 | i
Cc1cccc(C(=O)Nc2cc(C)c3c(=O)oc4ccccc4c3n2)c1 | i
CC(C)=CCc1cc(C(=O)O)ccc1O | i
CCOC(=O)Oc1c(Cl)cc2oc(=O)sc2c1Br | 32%*
NC(=O)CC(NC(=O)c1ccco1)C(=O)O (stereo not drawn) | i
Cc1c(C(=O)NC2CCCCC2C)oc2ccc(S(=O)(=O)N3CCCC3)cc12 (stereo not drawn) | i
O=C(O)CC(CCc1ccccc1)CC(=O)O | i
CCOc1cc(/C=C2\C(=O)NC(=O)N(c3ccccc3)C2=O)ccc1O | i
Clc1ccc(OC2=C(c3ccccc3)N3CCN=C3S2)cc1 | 45%*
N=C1S/C(=C\c2ccccc2F)C(=O)N1c1ccc2c(c1)OCO2 | i
CCCCOC(=O)Nc1ccccc1C(=O)N1CCCCC1 | i
CCn1cnc(NC(=O)N2CCCC(c3ccccc3)CC2)n1 (stereo not drawn) | i
COc1ccc(Cc2nc3cc(C)c(C)cc3n(C)c2=O)cc1Br | i
Cn1c(=O)n(C)c2cc(CNC(=O)Cc3c[nH]c4ccccc34)ccc21 | 30%*
Cc1cc(NS(=O)(=O)c2c(C)n[nH]c2C)ccc1Br | i
CC(=O)Sc1nc(O)c(C=C2C=c3ccc(C)cc3=NC2=O)[nH]1 | 31%*
COc1cccc(C(=O)N[C@H]2CN[C@H](C(=O)N[C@@H](C)C3CCCCC3)C2)c1 | i
COc1ccc(C(=O)NCCn2cc(SCc3cccc(F)c3)c3ccccc32)cc1 | i
SMILES | ST2 IL33 inh
CC(C)CNC(=O)NCCc1nc2cccnc2n1Cc1ccccc1 | i
Cc1cccn2c(CC(=O)N(C)C(C)c3cccs3)cnc12 (stereo not drawn) | i
O=C(CSc1ncn[nH]1)c1ccc(Br)cc1 | i
O=C(O)C[C@@H]1CCN(C(=O)c2ccccc2)C[C@@H]1CCN1CCN(c2cccc(C(F)(F)F)c2)CC1 | i
CNCC1OCCc2ccccc21 (stereo not drawn) | i
COC(=O)c1c[nH]n2c(=O)c(Cc3cccc(C)c3)c(C)nc12 | i
O=C(O)C1CC2(CCNCC2)CN1CCc1ccccc1 (stereo not drawn) | i
COc1ccc(-c2cc(-c3ccc(C)cc3)[nH]c(=O)c2C#N)cc1 | i
CC(=O)n1cc(C(C[N+](=O)[O-])SCc2ccccc2)c2ccccc21 (stereo not drawn) | 41%*
c1cnn(CCCNc2nc3nonc3nc2N2CCCCCC2)c1 | i
COc1ccccc1OCc1cc(C(=O)NC2CCNCC2)n[nH]1 | i
Cc1ccc2c(C)ccc(O)c2n1 | 31%*
COc1ccc(C(=O)Nc2ccc([N+](=O)[O-])cc2)cc1 | i
CC(C)Oc1cccc(C(=O)Nc2ccc(-c3nc4ncccc4o3)cc2)c1 | 32%*
COc1cccc(NC(=O)CSc2nnc(Cc3ccccc3)n2C)c1 | 40%*
COC(=O)c1cc(CN2CCN(C(=O)c3cccc(OC)c3)CC2)cs1 | i
CCOc1cc(C(=O)Nc2cc(-c3nc4ncccc4o3)ccc2C)cc(OCC)c1OCC | 37%*
COc1cc(CN2CCN(c3ccccc3C)CC2)cc([N+](=O)[O-])c1O | 89%*
Nc1cccc2c1C(=O)N(c1ccc(O)cc1)C2=O | i
COc1cc(OC)cc(C(=O)Nc2nc3ccc4sc(C)nc4c3s2)c1 | i
CN(C)CC1(O)CCCN(C(=O)c2cnc(-c3cccnc3)nc2)C1 (stereo not drawn) | i
Cc1ccc(C(=O)c2ccc(Cl)cc2)cc1[N+](=O)[O-] | 42%*
CCc1ccc(C(=O)NC(C(=O)O)C(C)C)cc1 (stereo not drawn) | i
CCOC(=O)c1nn(Cc2cccc(OC)c2)c2c1CN(C(=O)c1cn3cc(Cl)ccc3n1)CC2 | i
COc1ccc(-c2csc(/C(C#N)=C/c3ccccc3[N+](=O)[O-])n2)cc1 | i
SMILES | ST2 IL33 inh
O=C(CN1C(=O)/C(=C\c2cccc(Cl)c2)Sc2ccccc21)NCc1cccnc1 | i
Cc1oc(-c2ccc(Cl)cc2)nc1CSCC(=O)N1CCOCC1 | i
Cc1ccc(Nc2ncnc3[nH]ncc23)cc1 | i
CC(C)N1CCOC(Cc2nn3c(Cc4ccccc4)nnc3s2)C1 (stereo not drawn) | i
Cc1ccc(C(=O)Nc2nc3ccc4nc(C)sc4c3s2)cc1 | i
COc1ccc(-n2c(=O)[nH]cc(C(=O)Nc3ccc(F)cc3F)c2=O)cc1 | i
FC(F)(F)c1ccc2nnc(-c3cccc(I)c3)n2c1 | 54%*
O=C(Nc1ccc2nc(-c3ccco3)c(-c3ccco3)nc2c1)N1CCSCC1 | 30%*
CN=C1S/C(=C\c2cn(CC(=O)O)c3ccccc23)C(=O)N1C | i
CCn1cnc2cc(NCc3cc(OC)c(OC)c(OC)c3)ccc21 | i
CC1=C(C(=O)Nc2ccc(C)cn2)C(c2cccnc2)C2=C(CC(C)(C)CC2=O)N1 (stereo not drawn) | i
CC(C)c1ccc(C(=O)NCC2(O)CCCNCC2)c(=O)n1C (stereo not drawn) | i
Cc1cccc(Cn2cc(C(=O)Nc3ccccc3)ccc2=O)c1 | i
CCc1cccc(OCCOCCN2CCCC2)c1 | i
NC(=O)CNC(=O)[C@@]1(O)C[C@@H](O)[C@H](O)[C@@H](NC(=O)Nc2ccc(OC(F)(F)F)cc2)C1 | i
COc1cc(C=C2C(=O)OC(C)(C)OC2=O)cc(Br)c1O | i
O=S(=O)(Nc1ccc(Cl)cc1Cl)c1ccc(Cl)cc1 | i
O=c1c2c(nc(SCc3ccccc3F)n1-c1ccc(Cl)cc1)CCS2 | i
Cn1cc(CN2CC[C@H](c3nnc(-c4ccccc4)o3)C2)c2ccccc21 | i
Cc1ccccc1CCC1CCCN(C(=O)c2[nH]ncc2Cl)C1 (stereo not drawn) | i
N#C/C(=C\c1ccccc1)c1nc(-c2ccccc2)cs1 | 65%*
Cc1ccc([N+](=O)[O-])cc1NC(=O)CCCN1C(=O)c2ccccc2C1=O | i
COc1ccc(NC(=O)CCC2CCCN(C/C=C/c3ccccc3)C2)c(C)c1 (stereo not drawn) | i
Cn1nc(C2CCN(c3ccc(C(N)=O)cn3)CC2)n(Cc2ccccc2)c1=O | i
O=C(Nc1cccc2nsnc12)c1ccc(-c2ccc(Br)cc2)o1 | 31%*
Cc1ccc(-c2nc(N)n[nH]2)cc1 | i
CC(=O)n1c2ccccc2c2cc([N+](=O)[O-])ccc21 | i

From PubChem
